High-throughput results (PubChem BioAssay)
Sampled rows, rich in hits. Any-hit rate of the full collection: about 1.8%.
Sa RN4220 lethal: kills Staphylococcus aureus RN4220. S. aureus RN4220 growth, OD600, 16 h. inhibition, % (test concentration not listed). hit rate 0.33% among 330,000; in the data active means inhibition above about 85%;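 further: plate controls were untreated cells for no effect and reference antibiotic for full effect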
Sa ugtP lethal: kills S. aureus RN4220 lacking UgtP | S. aureus RN4220 ugtP deletion, OD600 growth, 16 h | growth inhibition, % (no concentration beside the values) | hit rate 0.54% among 330,000; in the data active means growth inhibition above about 68%;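 further: plate controls were untreated wells for no effect and antibiotic for full effect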
VHR inh abs: blocks human VHR1 dual specificity phosphatase; P51452; recombinant VHR phosphatase, pNPP absorbance; inhibition, % at 13.3 µM; hit rate 0.52% among 290,000; in the data active means inhibition above about 50%
PrPC surface inh: reduces human prion protein on the cell surface | P04156 | cell surface PrPC, TR-FRET read-out | inhibition, % at 13.8 µM | hit rate 0.43% among 370,000 | AID 720596; in the data active means inhibition above about 24%; further: 0% = median of the test wells and 100% = reference compound wells
PfHsp40 yeast: restores yeast growth despite PfHsp40 toxicity; S. cerevisiae expressing PfHsp40, growth rescue, ATP luminescence; AID 504582; hit rate 0.68% among 340,000; growth rescue, % at 12.5 µM; in the data active means growth rescue above about 28%, passing the limit was not always enough;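 further: yeast W303a lacking pdr1 and pdr3 grown in galactose medium; growth measured after three days at 30 °C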
PrPC TRFRET cf: confirmation of inhibitors of cell surface human prion protein; shares compounds with PrPC surface inh; cell surface PrPC level, TR-FRET; inhibition, % at 13.8 µM; hit rate 65% among 1,500; AID 743200; in the data active means inhibition above about 25%
LD9 cytotox: kills or reduces viability of LD9 cells in PrPc counter-screen. shares compounds with PrPC surface inh. LD9 cells cytotoxicity, luminescence viability. inhibition, % at 13.8 µM. hit rate 29% among 1,500. AID 743201; in the data active means inhibition above about 9.5%
Starred values were filed as active, the others as inactive; ? = inconclusive; / = no result given.

SMILES | Sa RN4220 lethal | Sa ugtP lethal | VHR inh abs | PrPC surface inh | PfHsp40 yeast | PrPC TRFRET cf | LD9 cytotox
COc1ccc2cc3cc(C(=O)NCCCN4CCOCC4)oc3nc2c1 | -2 | -5 | 21 | -26 | 0 | / | /
CCN(CC)C(=S)Nc1cc(C(=O)OC)ccc1C(=O)OC | 6 | -1 | 43 | 25* | 1 | 4 | -6
CCOC(=O)CSc1nc(COc2ccccc2)nc2ccccc12 | 4 | 6 | 18 | 59* | -1 | 60* | 8
C=CCOC(=O)C1=CC(c2ccc(C(F)(F)F)cc2)C(CCCO)C(OCC)O1 (stereo not given) | 6 | 0 | / | / | / | / | /
BrC(=C\c1ccccc1)/C=N/n1cnnc1 | / | / | 3 | 34* | 1 | 4 | 37*
CC(C)(C)NS(=O)(=O)c1ccc(CCC(=O)Nc2ccc3c(c2)OCO3)cc1 | 3 | 8 | 15 | 12 | 2 | / | /
O=C(O)C(=Cc1c(C(=O)O)[nH]c2cc(Cl)cc(Cl)c12)c1ccccc1 | 7 | 1 | / | / | / | / | /
CCOc1ccc2c(c1)C(C)=CC(C)(C)N2S(=O)(=O)c1ccc(NC(C)=O)cc1 | 8 | -10 | 25 | 24* | 1 | 12 | 16*
COc1ccc(Oc2nc(-c3ccccn3)ncc2OC)cc1 | 7 | -4 | -2 | -1 | ? | / | /
C=C1C(=O)O[C@@H]2C[C@@H](C)[C@@H]3C=CC(=O)[C@@]3(C)[C@@H](OC(=O)CC(=O)O[C@H]3[C@@H]4C(=C)C(=O)O[C@@H]4C[C@@H](C)[C@@H]4C=CC(=O)[C@]43C)[C@H]12 | / | / | 4 | 98* | 0 | 99* | 99*
CCCCN(CCCC)c1nc(OC)nc(-n2nnc(C(C)=O)c2C)n1 | 31 | -16 | 29 | -5 | 1 | / | /
CN(C)c1nc(-c2ccccn2)nnc1-c1ccccc1 | 13 | 3 | 24 | 27* | 393* | 36* | -1
Cc1cc(C)c(S(=O)(=O)NCc2cccnc2)c(C)c1 | 3 | -4 | -8 | 46* | 1 | 35* | -5
Oc1ccc(CC2CNCCN2CCc2cc(C(F)(F)F)cc(C(F)(F)F)c2)cc1 (stereo not given) | -7 | -6 | / | / | / | / | /
Oc1ccc(/C=N/Nc2nccnc2Cl)c(O)c1 | / | / | 16 | 25* | 8 | 33* | 24*
c1ccc(-c2cccc(CNc3nc(-c4ccccn4)nnc3-c3ccccc3)c2)cc1 | / | / | / | 33* | / | 36* | 25*
CC1(C)C2CC=C(C=NNC(=O)c3ccc(O)cc3)C1C2 (stereo not given) | 0 | 12 | / | / | / | / | /
Cc1cccc2cc(C(c3nnnn3Cc3ccccc3)N3CCN(c4ccccc4)CC3)c(=O)[nH]c12 (stereo not given) | 3 | -1 | -8 | 59* | 2 | 3 | -2
Cc1c(C(=O)Nc2ccc(-c3nnc4n3CCCCC4)cc2)oc2ccc(Br)cc12 | 16 | 15 | 14 | 40* | 0 | 49* | 6
O=C(Nc1nc(-c2ccccc2)cs1)c1ccccc1NS(=O)(=O)c1ccc(F)cc1 | 93* | 95* | -2 | 35* | 7 | 30* | 32*
O=C(O)CC(NC(=O)c1sc2ccccc2c1Cl)c1ccc(OC2CCCC2)cc1 (stereo not given) | 3 | -2 | -13 | 31* | -1 | 28* | -5
N#CC1=C(N)SC(N)=C(C#N)C1CCc1ccccc1 | 3 | 2 | -6 | 11 | 3 | / | /
Cc1cc(SC(C)C(=O)O)nc2ccccc12 (stereo not given) | 5 | 4 | 20 | 46* | 0 | 76* | -6
CS(=O)(=O)N1CCc2cc(C(=O)N3CCN(c4cccc(Cl)c4)CC3)ccc21 | 4 | 3 | 18 | 8 | 0 | / | /
Cc1cc(C)c2nc(SC3CCOC3=O)cc(C)c2c1 (stereo not given) | 5 | 24 | 3 | 78* | 0 | 87* | -7
SMILES | Sa RN4220 lethal | Sa ugtP lethal | VHR inh abs | PrPC surface inh | PfHsp40 yeast | PrPC TRFRET cf | LD9 cytotox
CCC(C)C(NC(=O)OC(C)(C)C)c1cn(C(Cc2cc3ccccc3[nH]2)C(=O)N2CCN(C(=O)OC(C)(C)C)CC2)nn1 (stereo not given) | 1 | 3 | / | / | / | / | /
Cc1cc(C)nc(NC(=O)C=Cc2ccc3c(c2)OCO3)c1 | -2 | -1 | / | / | / | / | /
COc1ccc(Cl)cc1C(=O)Nc1cccc(-c2ccc3nncn3n2)c1 | 6 | 27 | -7 | 83* | 0 | 88* | 3
COC(=O)/C=C/S(=O)(=O)c1ccc(NC(C)=O)cc1 | 7 | 14 | 33 | 77* | 5 | -1 | 94*
CN(C)C1=NCC(Cc2ccccc2)N1CCCCc1ccccc1 (stereo not given) | -2 | -4 | / | / | / | / | /
O=C(NN=Cc1cccnc1)c1cc(O)c(O)c(O)c1 | 4 | 0 | / | / | / | / | /
Cc1nnc(NC(=O)c2cc(S(=O)(=O)N(C)C)ccc2N2CCCC2)s1 | 2 | 6 | / | 25* | -1 | 24 | -4
Cc1nc(N2CCN(Cc3ccc(Cl)cc3)CC2)c2oc3ccccc3c2n1 | 3 | -26 | 0 | -1 | 1 | / | /
CCN1C(=O)/C(=C/c2ccc3c(c2)CCN3CCCCl)C(=O)NC1=S | 0 | 0 | -16 | -2 | 0 | / | /
NC(=O)COC(=O)CSc1cccc2cccc(Cl)c12 | 2 | 3 | 16 | 39* | -1 | 52* | 1
CC1CC2C3CC(F)C4=CC(=O)C(Cl)=C[C@]4(C)[C@@]3(F)C(O)C[C@]2(C)[C@@]1(O)C(=O)CO (stereo not given in full) | 5 | -7 | / | / | / | / | /
CCOC(=O)C(C)Sc1nc(-c2ccco2)cc(C(F)(F)F)c1C#N (stereo not given) | 2 | 10 | -7 | 33* | 1 | 49* | -1
CCc1noc(C)c1C(=O)NC1CC(C)(C)Cc2c1cnn2-c1ccccc1 (stereo not given) | / | / | 34 | 6 | -1 | / | /
COc1cccc(Nc2nc(-c3ccccc3O)nc3ccccc23)c1 | -12 | -8 | 10 | 0 | 1 | / | /
CC(C)(C)c1ccc(-n2nc(C#N)c(Cl)cc2=O)cc1 | 56 | 84 | -33 | 69* | 146* | 70* | 98*
C/C(C=NNC(=O)CCn1nnc2ccccc21)=C\c1ccccc1 | 5 | -3 | / | / | / | / | /
CCc1cccc(CC)c1NC(=O)CO/N=C(\C)c1cccs1 | / | / | -22 | 35* | 2 | 30* | -6
CCCCNC(=O)CSc1nc(Cc2ccccc2)nc2ccccc12 | -1 | -6 | 49 | 28* | -1 | 38* | -6
O=C1C=C(c2ccc(OC(F)(F)F)cc2)CC(c2ccc(Cl)cc2)C1 (stereo not given) | -10 | 19 | / | / | / | / | /
c1ccc(CNc2nc(NCc3cccs3)nc3ccsc23)cc1 | / | / | / | 19 | / | / | /
COc1ccc2nc3cc(Cl)ccc3c(Nc3cc(CN4CCCC4)c(O)c(CN4CCCC4)c3)c2n1 | -3 | -7 | 21 | 45* | / | 42* | 37*
